Screens from PubChem.
CHOP inhibitor: inhibitors of CHOP induction in ER stress response | inhibition, % at 10 µM | CHO-K1 CHOP-promoter luciferase, tunicamycin-induced, 15-18 h | AID 2732 | hit rate 3.8% among 220,000;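 active = compounds that reduced the stress-induced luciferase reporter signal by more than about 70% of percent inhibition, limit read from the data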
KKLEB cytotox: counter-screen for CF NF-kB inhibitors: cytotoxicity; hit rate 0.36% among 360,000; KKLEB CF airway cells viability, ATPlite luminescence, overnight; stronger effect = lower value; cells stimulated with P. aeruginosa culture filtrate; AID 602141; activity change (cytotoxicity), % at 5 µM;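 active = corrected activity change at or below -50% at 5 µM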
TRPM1 prom inh: inhibitors of MITF-driven TRPM1 promoter in melanoma cells; hit rate 0.83% among 330,000; AID 488899; SK-MEL-5 TRPM1 promoter luciferase, 24 h; inhibition, % at 12.5 µM;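 active = mean inhibition across replicates of 60% or more, whatever share of single replicates reaches that level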
CF NFkB block: blocks PAF-induced NF-kB reporter in cystic fibrosis cells. KKLEB NF-kB-GFP reporter, GFP fluorescence overnight. inhibition, % at 5 µM. hit rate 0.86% among 360,000;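 active = at least 50% inhibition at 5 µM, scaled per plate between neutral and stimulator controls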;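 note: PAF is a Pseudomonas aeruginosa culture filtrate used as stimulus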
Peg3 prom inh: inhibitors of Peg3 promoter | HeLa PEG-Prom luciferase reporter, luminescence, overnight | AID 588405 | hit rate 1.7% among 360,000 | inhibition, % at 20 µM;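 active = inhibition of at least 50% at 20 µM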
HIF-2a inh: blocks HIF-2a reporter activity; inhibition, % at 18.8 µM; 786-0 RCC cells HIF-2a reporter, luciferase luminescence, overnight; hit rate 0.72% among 360,000;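 active = inhibition of the luminescence signal of 40% or more relative to plate controls, in a single-dose primary screen at 18.75 µM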
CF NFkB inh conf: confirmation of cystic fibrosis induced NF-kB inhibitors | shares compounds with CF NFkB block | inhibition, % at 5 µM | KKLEB CF airway cells, PAF-induced NF-kB-GFP fluorescence, overnight | hit rate 64% among 1,300; in the data active = inhibition above about 40%;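 note: stimulus PAF is a Pseudomonas aeruginosa filtrate and not platelet activating factor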
Of the large screens only hits and unclear results are named; the others gave an inactive call (follow-up assays come after a bar, where shown). Compounds with a hit are over-represented: about 4.3% of the library has one in this group of screens.

CCCOc1c(Br)cc(C(=O)OCc2cc(=O)n3ccsc3n2)cc1OC	CF NFkB block 57.6 (no result: CHOP inhibitor) | CF NFkB inh conf inactive
O=C(Nc1ccc(N2CCN(C(=O)c3ccccc3)CC2)cc1)c1ccc(Br)o1	none
Cc1ccccc1NS(=O)(=O)c1ccc(C(=O)NCC(C)(C)N2CCOCC2)cc1	none (no result: CHOP inhibitor)
COc1cc(O)cc2cc3c(c(O)c12)C(=O)CC(C)(O)O3 (stereo not given)	CF NFkB block 59.5 (no result: TRPM1 prom inh) | CF NFkB inh conf 52.3
COc1ccc(N2CCc3c(C)nc4c(OC)cc(OC)cc4c32)c(OC)c1	none
CC1(C)C2CC=C(/C=N/NC(=S)Nc3cccnc3)C1C2 (stereo not given)	none
COc1ccc([C@H]2CC(=O)C=C(c3ccc(OC)c(OC)c3)C2)cc1	CF NFkB block 56.7 (no result: CHOP inhibitor) | CF NFkB inh conf inactive
CC(C)C[C@@H](CN1CCCC1CN1C(=S)NC[C@@H]1Cc1ccc(O)cc1)N1C[C@H](Cc2ccc(O)cc2)N(CCc2ccccc2)C1=S (stereo not given in full)	CF NFkB block 59, Peg3 prom inh 91 (no result: CHOP inhibitor) | CF NFkB inh conf 61
FC(F)(F)c1nnc2c(Sc3ccccc3)nc3ccccc3n12	CF NFkB block 79 | CF NFkB inh conf 84
Cc1sc(NC(=O)CN(C(=O)c2ccccc2F)C2CCCC2)c(C(N)=O)c1C	none (no result: CHOP inhibitor)
COC(=O)[C@H](Cc1ccccc1)NC(=O)N1CCN(c2ccc(F)cc2)CC1	none
c1csc(CNc2ncnc3ccc(-c4ccoc4)cc23)c1	CF NFkB block 77 (no result: CHOP inhibitor) | CF NFkB inh conf 92
COC(=O)c1nc(NC(=S)NC(=O)c2cccs2)sc1C	none (no result: CHOP inhibitor)
COc1cccc(-c2coc3c(C)c4oc(=O)c(CCC(=O)O)c(C)c4cc23)c1	none (no result: CHOP inhibitor)
CCc1ccc([C@@H]2CC(=O)[C@@H]3CN(S(=O)(=O)c4ccccc4C)[C@H](c4ccc(Cl)cc4)C[C@@H]3N2S(=O)(=O)c2ccc(C)cc2)cc1	CF NFkB block 51 (no result: CHOP inhibitor, TRPM1 prom inh) | CF NFkB inh conf inactive
O=C(Cc1ccc(Br)cc1)Nc1ccc2[nH]ncc2c1	CF NFkB block 52.6 (no result: CHOP inhibitor) | CF NFkB inh conf inactive
CCOC(=O)c1c(-c2ccncc2)csc1N	none
C=CC[C@@H](CC(=O)N[C@H](CO)Cc1ccccc1)C(=O)NC[C@H](OC(=O)[C@@H](CC=C)Cc1ccc(F)cc1)c1ccccc1	CF NFkB block 54, Peg3 prom inh 79 (no result: CHOP inhibitor) | CF NFkB inh conf 63
O=S(=O)(Cc1ccccc1)NCc1cccnc1	none
C/C=C1\C(=O)CC2C3CCC4=CC(=O)CC[C@]4(C)C3CC[C@]12C (stereo not given in full)	none (no result: KKLEB cytotox, TRPM1 prom inh, CF NFkB block, Peg3 prom inh, HIF-2a inh)
Brc1csc(/C=N/Nc2nc3ccccc3s2)c1	none
Cc1c(CCC(=O)O)c(=O)oc2cc(OCc3cccc(F)c3)ccc12	none (no result: CHOP inhibitor)
Oc1ccc(C[C@H]2CNC(=S)N2CC2CCCN2C[C@H](Cc2ccc(O)cc2)N2C[C@H](Cc3ccc(O)cc3)N(CC3CCCCCC3)C2=S)cc1 (stereo not given in full)	TRPM1 prom inh 72, CF NFkB block 62, Peg3 prom inh 54 (no result: CHOP inhibitor) | CF NFkB inh conf inactive
CSCCC(NS(=O)(=O)c1ccc(C)c(C(=O)O)c1)C(=O)O (stereo not given)	none
CNc1ccccc1C(=O)OC(C)C(=O)Nc1ccc(Cl)cn1 (stereo not given)	CF NFkB block 69.0, Peg3 prom inh 99.9 (no result: CHOP inhibitor) | CF NFkB inh conf inactive
c1ccc(-c2nnc(CSc3ccc4c(c3)OCCO4)o2)cc1	none
CCOC(=O)/C=C1/SCC(=O)N1CCOc1cccc(Br)c1	none (no result: CHOP inhibitor)
CC1(C)O[C@@H]2C[C@H]3[C@@H]4C[C@H](F)C5=CC(=O)C=C[C@]5(C)[C@@]4(F)[C@@H](O)C[C@]3(C)[C@]2(C(=O)CO)O1	CF NFkB block 72.6 | CF NFkB inh conf inactive
CCOc1ccc(CCN2C(=S)N([C@@H](Cc3ccc(O)cc3)CN3CCC[C@@H]3CN3C(=S)NC[C@@H]3CC(C)C)C[C@@H]2Cc2ccc(O)cc2)cc1	CF NFkB block 55, Peg3 prom inh 101 (no result: CHOP inhibitor, TRPM1 prom inh) | CF NFkB inh conf inactive
CCN(c1ccccc1)c1nc(C#N)nc(N(CC)c2ccccc2)n1	CF NFkB block 52.3 | CF NFkB inh conf inactive
CN(c1cccc(Cl)c1)S(=O)(=O)c1cccc(C(=O)Nc2nc3ccccc3[nH]2)c1	CF NFkB block 80, Peg3 prom inh 76 | CF NFkB inh conf 47
CC1CN(c2sc(S(C)(=O)=O)nc2S(=O)(=O)c2ccc(Cl)cc2)CC(C)O1 (stereo not given)	none (no result: CHOP inhibitor)
Cc1c(C(=O)OCC(C)C)[nH]c2c1C(=O)CC(c1ccco1)C2 (stereo not given)	CF NFkB block 51 (no result: CHOP inhibitor) | CF NFkB inh conf 53
COc1ccc(-n2nnnc2S(=O)(=O)Cc2ccc(C(=O)O)cc2)cc1	CF NFkB block 89 | CF NFkB inh conf 91
C/C=C/COC(=O)c1[nH]c2c(c1C)C(=O)CC(c1ccco1)C2 (stereo not given)	CF NFkB block 62 (no result: CHOP inhibitor, TRPM1 prom inh) | CF NFkB inh conf 85
O=C(Cc1cccc(C(F)(F)F)c1)Nc1ccccc1	none
O=C(NCCc1c[nH]c2ccccc12)C(=O)NCC(c1ccco1)N1CCN(c2ccc(F)cc2)CC1 (stereo not given)	CF NFkB block 51.2 | CF NFkB inh conf inactive
CC1=C(C(=O)N(C)C)CC(CC(=O)NCCc2ccccn2)C(=O)N1Cc1ccc(C(C)(C)C)cc1 (stereo not given)	none (no result: CHOP inhibitor, TRPM1 prom inh)
Cc1cccc(N2CCN(C(=O)c3[nH]c(C(F)(F)F)nc3-c3ccccc3)CC2)c1C	CF NFkB block 50 (no result: CHOP inhibitor, TRPM1 prom inh) | CF NFkB inh conf 87
CCC(Oc1ccc(Br)cc1Cl)C(=O)Nc1nnc(C2CC2)s1 (stereo not given)	none (no result: CHOP inhibitor)
COc1cc(Cl)c(NS(=O)(=O)c2ccc(-c3ccc(=O)[nH]n3)o2)c(OC)c1	none (no result: CHOP inhibitor)
O=C(Oc1ccccc1C(=O)Nc1ccccc1)c1ccccc1Br	CF NFkB block 62 | CF NFkB inh conf inactive
Cc1ccc(CCC(=O)Nc2ncc(Cc3cccc(Cl)c3Cl)s2)o1	CF NFkB block 52 | CF NFkB inh conf 78
Cc1cc(/C=N/n2c(COc3ccccc3C)nc3ccccc3c2=O)c(O)c([N+](=O)[O-])c1	none
CCN(CC)c1ncnc2ccc(Br)cc12	CF NFkB block 70.6 | CF NFkB inh conf 40.2
Cc1nccn1CCCNC(=O)CC1C(=O)NCCN1Cc1ccc(F)cc1Cl (stereo not given)	none (no result: CHOP inhibitor)
Cc1c(C(=O)OC2CCCC2)[nH]c2c1C(=O)CC(c1ccco1)C2 (stereo not given)	CF NFkB block 50 (no result: CHOP inhibitor) | CF NFkB inh conf 82
COc1ccc2cc(C(N)=O)c(=Nc3ccc(C)cc3)oc2c1	CF NFkB block 62.9 | CF NFkB inh conf 95.9
CC(Sc1cnc2ccccc2n1)C(=O)O (stereo not given)	none
CCC[C@H](CN[C@@H](CNC)[C@H](C)O)NCCc1ccc(OC)cc1	none (no result: CHOP inhibitor)
CCn1nc(C)c(CN2CCC(n3nccc3NC(=O)c3ccc4c(c3)OCO4)CC2)c1C	none (no result: CHOP inhibitor)
